Compounds with a hit are over-represented: about 3% of the library has one in this group of screens.
IkB signaling: IkB Signaling. 110,000 tested, 0.04% active. Potency, µM (series often up to 57.1 µM), for inactives: at the highest dose IkBa stabilization activation. AID 445, 2006. ABC-DLBCL IkBa-CBG/CBR dual luciferase ratio, 4 h; response scale: scaled: untreated 0%, proteasome inhibitor 100%; active = well fitted curve in the direction sought with a large enough effect in the signal ratio, not every such curve was filed as active; inconclusive = small, poorly fitted or top-dose-only effect, or a change in a side signal; the % refers to the signal ratio;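 also: the direction sought is a rising ratio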
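Luminescence ratio of IκBα-fused green versus native red beetle luciferase in OCI-Ly3 cells, 4 h post-doxycycline with compound; red signal alone, scaled from basal (0%) to zero light (-100%), flagged nonspecific or cytotoxic effects.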
Peg3 imprint: qHTS Assay for Compounds that Induce Erasure of Genomic Imprints | mouse ES Peg3-LacZ reporter, beta-gal luminescence, 40 h | Potency, µM (top dose mostly 60.7 µM), for the others: at the top dose activity change, positive = activation, most hits filed as activators | 110,000 tested, 0.02% active
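Imprint erasure is scored as LacZ activity from the silenced maternal Peg3 allele in feeder-free female ES cells cultured 40 h with LIF. Luminescence is normalized to in-plate negative controls and fitted to the Hill equation.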
p53ts 39C tox: qHTS Screen for Compounds that Selectively Target Cancer Cells with p53 Mutations: Cytotoxicity of p53ts Cells at the Nonpermissive Temperature; H1299-p53A138V viability at 39C, ATP luminescence, 24 h; Potency, µM (top dose mostly 46.1 µM), for inactives: top-dose activity change, negative = cell killing, usual class: cytotoxic; 130,000 tested, 1.5% active; AID 902, 2007; also: % is scaled to controls: 0 for no effect and ±100 for the full control effect; nearly all actives have a fitted effect of over 55% in size
p53ts 32C tox: qHTS Screen for Compounds that Selectively Target Cancer Cells with p53 Mutations: Cytotoxicity of p53ts Cells at the Permissive Temperature; H1299-p53A138V at 32C, ATP luminescence viability, 24 h; Potency, µM (highest dose often 46.1 µM), for inactives: top-dose activity change, negative = cytotoxicity, actives largely listed as cytotoxic; 130,000 tested, 0.93% active; AID 924, 2007;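 also: 0% = DMSO and -100% = full killing by reference compound; nearly all actives have a fitted effect of over 55% in size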
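ATP-content luminescence (ATPlite) read-out after 24 h compound exposure at 32C in H1299-p53A138V cells (600/well). Tested up to 46 uM. Normalized to DMSO (0%) and 100 uM tamoxifen (100% killing); Hill-fit AC50.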
CRE Fsk mod: Cell signaling CRE-BLA (Fsk stim); CHO CRE-bla reporter (cAMP response element driving beta-lactamase), forskolin EC10, beta-lactamase ratio; Potency, µM (series often up to 38.2 µM), inactives show at the highest dose activity change, negative = inhibition, most hits filed as activators; 71,000 tested, 2.5% active; active = well fitted activation curve with a large enough effect in the signal ratio, with a control signal flat, not every such curve was filed as active; inconclusive = small, poorly fitted or top-dose-only effect, or effect the other way, or a change in a side signal; the % refers to the signal ratio; also: % of control where 0% means no effect
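CHO CRE-bla cells, overnight plating in Opti-MEM with 0.5% dialyzed FBS; cpd titration + EC10 NKH 477, 3 h 37 °C; CCF4 2 h RT; ex 405/em 460 vs 530 ratio → %Activity, AC50.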
An asterisk follows results filed as active; ? = inconclusive; . = no result given; [ ] = another dose, or the depositor's remark. Unless noted, calls follow the shape of the dose curve; as a rule, active = well fitted curve in the direction sought with a large enough effect; inconclusive = small, poorly fitted or top-dose-only effect, or another doubt; inactive = no such curve, though single readings can be large; an effect the other way counts as inactive or inconclusive. Potency is read from the fitted curve at half-maximal effect.

SMILES	IkB signaling	Peg3 imprint	p53ts 39C tox	p53ts 32C tox	CRE Fsk mod
CCNc1ncc2nc(CCc3ccccc3)c(=O)n(CCOC)c2n1	-2.5%[11.4 µM]	.	-13.7%	-5.4%	?
CCSc1nncn1/N=C/c1ccc(OC)c(OC)c1	-4.3%	-13.0%	-13.6%	-6.5%	10µM*
CCOC(=O)C1CCN(C(=O)Cn2c(=O)oc3cc(S(=O)(=O)N4CCC(C)CC4)ccc32)CC1	0.9%	-12.9%[10.9 µM]	-11.3%	-2.2%	.
O=C(/C=C\c1ccc(O)cc1)c1ccc(O)cc1O	0.5%	.	34.8%	23.9%	?
CCOC(=O)Cc1nnc(NC(=O)C(CC)Sc2nncn2C)s1 (centres undefined)	2.5%	-0.5%	3.3%	2.4%	-6.2%
COC(=O)c1[nH]c2cc(OC)c(OC)cc2c1NC(=O)c1cccc(OC)c1	2.1%	-10.8%	?	?	10µM*
Cc1ccccc1OCC(=O)Nc1ccc(S(=O)(=O)N(Cc2ccccc2)c2ccccc2)cc1	-0.3%	-14.2%[10.9 µM]	12.1%	-2.4%	.
O=C(CCn1c(=O)c2cccn2c2cccnc21)NCc1ccc(F)cc1	-1.2%	-15.5%[10.9 µM]	3.0%	2.5%	.
Cc1ccc(C(=O)OCc2cc3ccccc3[nH]c2=O)cc1	-1.9%	-12.6%	6.4%	6.8%	?
Cc1ccc(Nc2nnc(SCC(=O)Nc3ncc(C(F)(F)F)cc3Cl)s2)cc1	.	.	16.6%	.	.
O=[N+]([O-])c1cccc(/C=N\Nc2ccc3ccccc3n2)c1O	?	-53.3%[10.9 µM]	3.98µM*	2.51µM*	13.2%[7.6 µM]
COc1cc(C(=O)NCCCc2nc3ccccc3n2CC(C)C)cc(OC)c1OC	-1.8%	-6.9%[10.9 µM]	29.1%	-5.7%	.
COC(=O)c1ccccc1NC(=O)CSc1nc2ccccc2c(=O)[nH]1	6.5%	-2.7%	2.2%	2.7%	7.94µM*
CCOC(=O)c1[nH]c2ccc(OC)cc2c1NC(=O)C(C)N1CCC2(CC1)OCCO2 (centres undefined)	-1.7%	-5.2%	1.4%	1.6%	28.8%
CCCNc1nc2c(c(=O)[nH]c(=O)n2C)n1CCC(C)C	-1.2%	-10.4%	6.3%	6.8%	10µM*
CCCCCCn1c(N(CC)CC)nc2c1c(=O)[nH]c(=O)n2C	-0.2%	-12.9%	-1.4%	16.9%	10µM*
Cc1cc(-c2ccc(Cl)cc2)n2nc(N)nc2n1	-0.1%	-3.0%	-0.8%	10.3%	12.6µM*
Cc1cccc(NS(=O)(=O)c2ccc3c(c2)CC(C)N3C(=O)C2CCC2)c1C (centres undefined)	.	.	.	-6.0%	.
CCOc1cccc(C(=O)Nc2ccc3oc(-c4ccncc4)nc3c2)c1	?	-9.3%[10.9 µM]	5.1%	-0.4%	.
NC(=[SH+])N=N/C=C1/C=CC=CN1.O=S(=O)(O)O.[Fe]	.	5.8%[10.9 µM]	.	.	.
CCN(CC)S(=O)(=O)c1ccc2c(c1)c(=O)c(C(=O)NCc1ccccc1)cn2C	-0.5%	11.6%[10.9 µM]	2.6%	-12.2%	.
CCN1CCc2nc3sc(C(=O)c4ccccc4)c(N)c3cc2C1	?	-4.1%[10.9 µM]	-23.9%	-1.6%	.
O=C(Nc1cccc(-c2nc3ncccc3o2)c1)c1ccc(-c2cccc(Cl)c2Cl)o1	?	-12.7%[10.9 µM]	12.6µM*	10µM*	.
Cc1[nH]c2c(C)cccc2c1CCNC(=O)c1cc2ccccc2oc1=O	-0.9%	-4.9%[10.9 µM]	24.7%	4.2%	.
C=CCOC(=O)C(C#N)c1nc2ccccc2nc1N1CCN(c2ccccc2OCC)CC1 (centres undefined)	.	.	-0.3%	.	.
SMILES	IkB signaling	Peg3 imprint	p53ts 39C tox	p53ts 32C tox	CRE Fsk mod
FC(F)(F)c1ccccc1-c1nc(N2CCOCC2)c2ccccc2n1	4.0%[11.4 µM]	?	-7.9%	10.2%	?
COc1ccc(-n2nc3cc(C)c(N)c(Br)c3n2)cc1	?	-28.4%	12.6µM*	12.6µM*	?
Cc1occc1-c1nc(-c2ccncc2)no1	0.8%	-63.3%	-1.9%	-6.6%	8.9%
Cc1ccccc1OCC(=O)OCc1cc(=O)n2ccsc2n1	0.3%	?	-22.2%	-5.0%	.
O=c1oc2c(CN3CCOCC3)c(O)c(Cl)cc2c2c1CCC2	0.0%	1.1%	2.1%	8.6%	?
Cc1nc2sccn2c1-c1nc(C2CC2)c(C(=O)c2ccc3c(c2)NC(=O)CO3)s1	0.1%	-7.5%	0.5%	-1.2%	2.51µM*
CCOC(=O)c1[nH]c2ccc(OC)cc2c1NC(=O)c1nonc1C	3.8%	-10.4%	10.7%	2.9%	3.98µM*
CCn1cc2nc(SCc3cccc(C(F)(F)F)c3)n(Cc3ccc(C)cc3)c(=O)c2n1	2.0%	-13.1%[10.9 µM]	11.2%	5.1%	.
Cn1c(=O)[nH]c(=O)c2c1nc(Br)n2CCCSc1nc2ccccc2o1	?	-20.3%	-18.6%	-6.2%	10µM*
COc1ccc(-n2c(=O)c(-c3cccs3)nc3cncnc32)cc1	1.2%[11.4 µM]	2.9%	-1.8%	4.9%	3.16µM*
Cc1cc(C)cc(C(=O)Nc2ccc(-c3nc4ncccc4o3)cc2)c1	?	-6.3%[10.9 µM]	10µM*	-22.0%	.
Cc1cccc(OCC(=O)N(Cc2ccc(C(C)(C)C)cc2)Cc2ccco2)c1	?	11.1%[10.9 µM]	-30.0%	?	.
CCOC(=O)c1cnc2ccc(C)cc2c1Nc1ccc(N(CC)CC)cc1	?	-12.9%[10.9 µM]	12.6µM*	-6.7%	.
CN(c1ccccc1)S(=O)(=O)c1ccc(NC(=O)c2nc(S(C)(=O)=O)ncc2Cl)cc1	?	-38.9%[10.9 µM]	3.16µM*	?	.
CCc1c(C)c2cc(Cl)c(O)c(CN(C)C)c2oc1=O	-3.0%	-4.7%	-0.6%	1.4%	10µM*
CN(C)c1ccc(NC(=O)CN2CCN(CC(=O)Nc3ccc(Br)cc3)CC2)cc1	2.0%	-14.9%[10.9 µM]	-33.9%	-2.7%	.
COc1cccc(-n2nnc3c(=O)n(Cc4ccccc4F)cnc32)c1	-0.5%	-14.2%	-5.1%	6.6%	12.6µM*
O=C(NCCc1cccs1)c1ccc(Cn2c(SCc3ccc(F)cc3)nc3cccnc32)cc1	?	-12.6%[10.9 µM]	15.8µM*	12.6µM*	.
CCOC(=O)c1[nH]c2ccccc2c1NC(=O)c1cc(OC)cc(OC)c1	?	-8.5%[10.9 µM]	11.7%	-10.8%	.
CCOC(=O)c1[nH]c2ccccc2c1NC(=O)c1nonc1C	.	.	2.3%	8.9%	.
CCn1nc(C(=O)OCc2c(C)noc2C)c2ccccc2c1=O	-1.5%	-9.9%	-9.4%	6.7%	10µM*
N#Cc1c(NC(=O)c2nc3ncccn3n2)sc2c1CCCCC2	0.9%	-11.8%	12.6µM*	12.6µM*	-3.7%
